From the supplement of paper PMC4840960 come the findings set out here.

Values without a mark were called inactive.

This experiment concerns E18 rat cortical neuron-glia co-culture. Put plainly: myelination (MBP fiber length per Olig2+ nucleus), % of 1 µM DAPT response (DMSO = 0) (% of DAPT); higher = more myelination, active = 50 or more. To be noted: 5 µM; treatment time: 8 days (DIV5-DIV13). The gist of the method:
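Rat cortical co-cultures from E18 tissue were dissociated with papain and plated at 20,000 cells/well on 96-well plates coated with poly-d-lysine/laminin. From DIV5 to DIV13, library compounds were added at 1 or 5 µM in myelination medium. After fixation in 4 % paraformaldehyde, cultures were immunostained for MBP and Olig2 and counterstained with DAPI, and four 10X fields were analysed in each of duplicate wells. The myelination value is the length of continuous straight MBP fibers per Olig2+ nucleus, normalised so that 0.1 % DMSO is 0 and a 1 µM positive control is 100.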
Turning to `N=C(N)NC(=O)c1nc(Cl)c(N)nc1N` [Amiloride], the myelination was 16.9.

On to `COc1ccc([C@@H]2Sc3ccccc3N(CCN(C)C)C(=O)[C@@H]2OC(C)=O)cc1` [Diltiazem], for which the myelination is -20.8.

Consider `CCCC(=O)Nc1ccc(OCC(O)CNC(C)C)c(C(C)=O)c1` (configuration not stated) [Acebutolol], for which the myelination is -32.5.

With `CC(=O)Nc1nnc(S(N)(=O)=O)s1` [Acetazolamide], the myelination is -1.11.

For `Clc1ccc2c(c1)CCc1cccnc1C2=C1CCNCC1` [Desloratadine], the myelination is -23.3.

In the case of `CCC(=O)O[C@@H]1CC(=O)O[C@H](C)C/C=C/C=C/[C@H](O)[C@H](C)C[C@H](CC=O)[C@H](O[C@@H]2O[C@H](C)[C@@H](O[C@H]3C[C@@](C)(O)[C@@H](OC(=O)CC)[C@H](C)O3)[C@H](N(C)C)[C@H]2O)[C@H]1OC` [Midecamycin], the myelination is 1.11.

Regarding `O=S(=O)(O)CCS` [Mesna], the myelination is -6.97.

As to `C[C@]12CCC(=O)C=C1CC[C@@H]1[C@@H]2[C@@H](O)C[C@@]2(C)[C@H]1CC[C@]2(O)C(=O)CO` [Hydrocortisone], the myelination was -10.2.

Consider `COc1ccc(OC)c(C(O)CNC(=O)CN)c1` (configuration not stated) [Midodrine], for which the myelination is -8.37.

Take `COc1ccccc1OCC(O)COC(N)=O` (configuration not stated) [Methocarbamol]: the myelination was -3.49.

With `CCN(CC)CCOC(=O)C1(C2CCCCC2)CCCCC1` [Dicyclomine], the myelination was -24.6.

On to `CN(CCOc1ccc(NS(C)(=O)=O)cc1)CCc1ccc(NS(C)(=O)=O)cc1` [Dofetilide], for which the myelination is -13.2.
